Screens deposited in PubChem by National Center for Advancing Translational Sciences (NCATS).
An excerpt weighted towards active compounds, which were near 19% of everything screened.
TDP1 cell noCPT – qHTS for Inhibitors of human tyrosyl-DNA phosphodiesterase 1 (TDP1): qHTS in cells in absence of CPT. DT40 Tdp1-/- hTDP1 cells, no CPT, ATP luminescence, 48 h. Potency, µM (series often up to 46.2 µM), inactives show at the highest dose activity change, negative = growth inhibition, most hits filed as inhibitors. 420,000 compounds, 15% hits. AID 686978, 2013; note: potency is the fitted concentration of half-maximal effect; nearly all actives have a fitted effect of over 55% in size
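Cells were dispensed at 400 per well, compounds added by pin tool, plates incubated ≥48 hr at 37 °C, then CellTiter-Glo added for 30 min at room temperature before luminescence reading. Line: DT40 Tdp1-/- complemented with hTDP1; camptothecin omitted.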
HT1080-NT tox – kills 2HG-producing HT-1080-NT fibrosarcoma cells | HT-1080-NT fibrosarcoma viability, CellTiter-Glo ATP luminescence, 48 h | Potency, µM (series often up to 46.1 µM), for the others: at the highest dose activity, negative = less viability, most hits filed as cytotoxic | 360,000 compounds, 1.6% hits | AID 686970;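 note: NT is the 2HG producing partner of a matched IDH1 knockdown line; potency is the fitted concentration of half-maximal effect; 0% = DMSO-treated cells and -100% = media-only wells without cells; nearly all actives have a fitted effect of over 55% in size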
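HT-1080-NT; 750 cells/well; 5% FBS RPMI; 48 h compound, 37 degrees C; CellTiter-Glo luminescence; curve fitting and curve-class assignment.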
IL-1B inflam inh – inhibitors of inflammasome signaling (IL-1 beta secretion); activity change, % at 57.5 µM; 360,000 compounds, 4.7% hits; THP-1 LPS/ATP IL-1B secretion, AlphaLISA, 16 h; stronger effect = lower value; AID 743279; in the data active = activity change below about -50%; inconclusive = mostly about -30% to -49%
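Secreted IL-1B measured by AlphaLISA bead assay after 16 h compound exposure of THP-1 cells; compounds (final up to 57.5 uM) added 1 h before LPS (250 ng/mL) and ATP (1.25 mM) stimulation; lower signal means less secretion.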
DT40 TDP1 CPT – DT40-hTDP1 cell growth loss with CPT. chicken DT40 Tdp1-/-;hTDP1 cells + 20 nM CPT, ATP luminescence, 48 h. Potency, µM (top dose mostly 46.2 µM), inactives show at the top dose activity change, negative = growth inhibition, usual class: inhibitors. 420,000 compounds, 12% hits; note: potency is the fitted concentration of half-maximal effect; nearly all actives have a fitted effect of over 55% in size
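Chicken DT40 Tdp1-/- cells complemented with human TDP1, 400 cells/well, exposed to compounds plus 20 nM camptothecin for at least 48 h at 37 C; viability read as ATP content by CellTiter-Glo luminescence.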
HT1080 IDH1KD tx – HT-1080 IDH1 knockdown cell toxicity (counter line) | Potency, µM (highest dose often 46.1 µM), for the others: at the highest dose activity, negative = toxicity, hits mostly cytotoxic | AID 686971 | 360,000 compounds, 2% hits | HT-1080 IDH1 knockdown viability, ATP luminescence, 48 h;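 note: potency is the fitted concentration of half-maximal effect; 0% = DMSO wells and -100% = cell-free medium wells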
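CellTiter-Glo luminescence after 48 h compound exposure at 37 degrees C of IDH1-knockdown HT-1080 cells in 5% FBS RPMI. %Activity scaled between DMSO wells and cell-free media wells, with curves fitted and assigned curve classes.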
Numbers without * were called inactive; i = inactive; ? = inconclusive; . = not tested or not shown; [ ] = dose if it differs, or a comment. Unless noted, calls come from the whole dose curve; as a rule, active = well fitted curve in the direction sought with a large enough effect; inconclusive = small, poorly fitted or top-dose-only effect, or another doubt; inactive = no such curve, though single readings can be large; an effect the other way counts as inactive or inconclusive. Unless noted, % is set by controls: 0 for no effect and ±100 for the full control effect.

SMILES | TDP1 cell noCPT | HT1080-NT tox | IL-1B inflam inh | DT40 TDP1 CPT | HT1080 IDH1KD tx
CCCOc1cccc(-c2nnc(NC(=O)c3ccco3)s2)c1 | 20.6µM* | -4.6% | 10.5 | ? | 0.0%
O=C(COc1cccc2ccccc12)N1c2ccccc2CCc2ccccc21 | 18.4µM* | -25.5% | ? | ? | ?
CC(C)(C)OC(=O)N1CCC[C@H]1c1nnc(SCc2ccccc2Cl)o1 | ? | 0.8% | -0.4 | ? | 6.5%
O=C(NCCNC(=O)c1ccco1)c1ccc(Cl)c(Cl)c1 | -14.8% | 4.3% | 46.4 | -10.8% | 9.1%
CCC(=O)Nc1ccc(/C(C)=N\NS(=O)(=O)c2ccc(C)cc2)cc1 | -0.7% | 0.4% | 22.7 | -1.1% | 2.5%
Cc1cc(C)c2c(c1)[C@@H]1C=CC[C@@H]1[C@H](c1ccc(S(=O)(=O)N3CCOCC3)cc1)N2 | 18.4µM* | 3.5% | -17.0 | 16.4µM* | 4.4%
O=C(CN1CCN(c2ccccc2O)CC1)Nc1cc(S(=O)(=O)N2CCCC2)ccc1Cl | ? | -14.2% | ? | 16.4µM* | -12.9%
CCOC(=O)c1c(C)sc(-c2c(-c3ccc4c(c3)OCCO4)[nH]c3c2c(=O)n(C)c(=O)n3C)c1O | 18.4µM* | . | . | 18.4µM* | .
Cc1cccc(C(=O)OCC(=O)NCCNC(=O)COC(=O)c2cccc(C)c2C)c1C | 0.6% | 0.0% | 6.1 | -7.0% | 0.2%
COc1ccc(Br)cc1C(=O)NC(=S)Nc1ccc(CN2CCOCC2)cc1 | 13µM* | ? | -68.4* | 18.4µM* | ?
O=C(NCCc1ccccn1)c1nc(Cn2cc(Br)cn2)no1 | 9.0% | 9.1% | 6.2 | 2.8% | 1.0%
O=C(CSc1nc2ccccc2c(=O)n1Cc1ccco1)N1CCCCCC1 | ? | -20.8% | ? | 20.6µM* | ?
O=C(NCCc1ccccc1)/C(=C/c1ccco1)c1ccccc1 | ? | -0.6% | -9.4 | 25.9µM* | 0.3%
Nc1ncnc2c1ncn2CCOCP(=O)(O)O | -10.6% | . | . | -11.3% | .
CCOC(=O)c1c(NC(C)=O)c2c3c(sc2n1Cc1nc(-c2ccc(Cl)cc2)oc1C)CCCC3 | -21.0% | . | . | ? | .
COc1ccc(C(=O)c2ccc(OC)cc2OC)cc1 | 5.8µM* | 23.1µM* | 34.3 | -102.5% | 11.6µM*
Cc1[nH]c(=O)[nH]c(=O)c1N1CCOCC1 | 15.0% | 14.1% | 67.0 | 9.2% | 5.8%
CC(=O)Nc1ccc(NC(=O)CC2Nc3cccc4cccc(c34)NC2=O)cc1 (stereo not drawn) | ? | -4.0% | 0.0 | -15.2% | -4.3%
CCN(CC)c1ccc([N+](=O)[O-])cc1C(=O)N1CCOCC1 | -5.7% | 12.1% | -1.5 | 1.6% | 8.7%
Cc1ccc2c(c1)-c1c(ssc1=S)C(C)(C)N2C(=O)CSC1=NCCS1 | ? | -3.4% | -66.0* | ? | -2.0%
CCN(CC)S(=O)(=O)c1ccc(N2CCN(C)CC2)c(NC(=O)c2cc(=O)c3ccccc3o2)c1 | ? | -2.4% | 37.7 | ? | 5.0%
N#Cc1ccc(CO/N=C/c2ccccc2)cc1 | -5.4% | 22.4% | -5.8 | 1.5% | 24.5%
COc1ccc(OC)c(NC(=O)Nc2nc(C(N)c3ccccc3Cl)cs2)c1 (stereo not drawn) | ? | ? | -51.2* | ? | ?
CCOc1ccc(NC(=O)CC2Nc3cccc4cccc(c34)NC2=O)cc1 (stereo not drawn) | 16.4µM* | . | . | ? | .
CC1(Cc2ccc(OC(F)(F)F)cc2)C(=O)Nc2ccc(OC(F)(F)F)cc21 (stereo not drawn) | ? | ? | -13.0 | ? | ?
SMILES | TDP1 cell noCPT | HT1080-NT tox | IL-1B inflam inh | DT40 TDP1 CPT | HT1080 IDH1KD tx
COc1ccc(-c2c(C)c3ccc(O)c(CN4CCOCC4)c3oc2=O)cc1 | 23.1µM* | . | . | 16.4µM* | .
O=C1c2cccc3c2[C@H](CCC3)CN1[C@@H]1CN2CCC1CC2 | 15µM* | . | . | 16.8µM* | .
Cc1ccc2cc(CCNC(=O)c3ccc(Br)o3)c(=O)[nH]c2c1 | ? | 0.1% | 4.5 | ? | 17.5%
CCOC(=O)c1c(C)oc2ccc(O)c(CN3CCCCC3)c12 | -29.0% | ? | -69.4* | ? | -20.9%
CCCN1C(=O)SC(CC(=O)Nc2ccc(Br)cc2)C1=O (stereo not drawn) | 12.6µM* | -8.5% | -0.9 | ? | -10.0%
Cn1c[n+](C)cc1-c1ccc(/C(N)=N/O)cc1 | -16.6% | 12.9% | 14.1 | 6.2% | 11.5%
Cc1c(Cl)cccc1NC(=O)N1CCCN(c2nc(-c3ccccc3)ns2)CC1 | ? | -13.4% | -60.5* | ? | ?
O=C(Nc1ccccc1N1CCCCC1)c1ccc([N+](=O)[O-])o1 | 16.4µM* | 0.4% | ? | 20.6µM* | 1.8%
CCN1CCN(C(=O)/C=C/c2ccc(C)o2)CC1 | 6.1% | 14.8% | 21.2 | 11.4% | 8.3%
CCN(CC)C(=O)CSc1nc2c(sc(=S)n2CC)c(=O)n1-c1ccccc1 | -29.8% | -7.7% | -10.7 | -18.2% | 3.6%
CCc1ccc(-c2cc(C)no2)cc1S(=O)(=O)NCCc1ccccc1 | 18.4µM* | -5.4% | -12.7 | ? | ?
Cc1nc2nncn2c(Nc2ccc(F)cc2)c1C | 9.2µM* | . | . | 16.4µM* | .
COc1ccc(/C=N/NC(=O)NC23CC4CC(CC(C4)C2)C3)c(OC)c1 | 23.1µM* | ? | -68.8* | ? | ?
O=C(CCNC(=O)N1CC(=O)Nc2ccccc21)Nc1ccc(F)c(Cl)c1 | 1.1% | -14.8% | 3.9 | -2.5% | -0.9%
COc1ccc(OC)c(NC(=O)Nc2nc(CN(C)C)cs2)c1 | -23.0% | 6.5% | -3.3 | -25.5% | 7.1%
